# An excerpt weighted towards active compounds, which were near 19% of everything screened.
# MCF10A rereplic = A quantitative high throughput screen for small molecules that induce DNA re-replication in MCF 10a normal breast cells; MCF 10A DNA re-replication, Hoechst nuclear intensity, 48 h; Potency, µM (highest dose often 46.1 µM), for inactives: at the highest dose activity, positive = re-replication, usual class: activators; 350,000 compounds, 2.9% hits; note: potency is the fitted concentration of half-maximal effect; % of control where 0% means no effect; nearly all actives have a fitted effect of over 50% in size
# TDP1 cell CPT = qHTS for Inhibitors of human tyrosyl-DNA phosphodiesterase 1 (TDP1): qHTS in cells in presence of CPT; Potency, µM (highest dose often 46.2 µM), for inactives: at the top dose activity change, negative = growth inhibition, actives largely listed as inhibitors; 420,000 compounds, 12% hits; chicken DT40 Tdp1-/-;hTDP1 cells + 20 nM CPT, ATP luminescence, 48 h; note: potency is the fitted concentration of half-maximal effect; % is set by controls: 0 for no effect and ±100 for the full control effect; nearly all actives have a fitted effect of over 55% in size
#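 Chicken DT40 Tdp1-/- cells complemented with human TDP1, 400 cells/well, exposed to compounds plus 20 nM camptothecin for at least 48 h at 37 C; viability read as ATP content by CellTiter-Glo luminescence.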
# TDP1 cell noCPT = qHTS for Inhibitors of human tyrosyl-DNA phosphodiesterase 1 (TDP1): qHTS in cells in absence of CPT | DT40 Tdp1-/- hTDP1 cells, no CPT, ATP luminescence, 48 h | Potency, µM (doses to about 46.2 µM), inactives show top-dose activity change, negative = growth inhibition, most hits filed as inhibitors | 420,000 compounds, 15% hits | AID 686978, 2013; note: potency is the fitted concentration of half-maximal effect; % is set by controls: 0 for no effect and ±100 for the full control effect; nearly all actives have a fitted effect of over 55% in size
#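 Luminescent ATP content (CellTiter-Glo) served as the growth readout. Knockout chicken DT40 cells expressing human TDP1 were exposed to compounds without camptothecin for a minimum 48 hr at 37 °C.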
# SW480 rerep = A quantitative high throughput screen for small molecules that induce DNA re-replication in SW480 colon adenocarcinoma cells. SW480 DNA re-replication, Hoechst DNA content imaging, 48 h. 340,000 compounds, 1.8% hits. AID 624297, 2012. Potency, µM (top dose mostly 46.1 µM), without a hit: at the highest dose re-replication activation, actives largely listed as activators; note: potency is the fitted concentration of half-maximal effect; % of control where 0% means no effect; nearly all actives have a fitted effect of over 55% in size
#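 Treated cells incubate 48 hr (37 C, 5% CO2), are stained 40 min with Hoechst, and nuclear fluorescence is enumerated; a rise in nuclei with high DNA signal marks re-replication.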
# Chronic BCR inh = qHTS Assay to Find Inhibitors of Chronic Active B-Cell Receptor Signaling. ABC-DLBCL IkBa-CBG/CBR reporter, luminescence ratio, 4 h. Potency, µM (titrated, usually from 46.1 µM), without a hit: at the highest dose activity change, negative = inhibition, actives largely listed as inhibitors. 340,000 compounds, 0.05% hits. AID 493014, 2011; active = well fitted inhibition curve with a large enough effect in the signal ratio, with a control signal flat, not every such curve was filed as active; inconclusive = small, poorly fitted or top-dose-only effect, or effect the other way, or a change in a side signal; the % refers to the signal ratio;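 note: potency is the fitted concentration of half-maximal effect; plate controls were basal doxycycline-induced cells for no effect and cells given 10 µM MG132 for full effect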
#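 TMD8 human ABC-DLBCL cells with doxycycline-inducible IκBα–green luciferase fusion and unfused red luciferase, in 0.5% FBS medium; compounds up to 46 uM, 4 h at 37C. Green/red luminescence ratio, filter-overlap corrected, fitted to concentration-response curves.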
# IL1B secr inh = qHTS for Inhibitors of Inflammasome Signaling: IL-1-beta AlphaLISA Primary Screen; AID 743279, 2014; 360,000 compounds, 4.7% hits; THP-1 LPS/ATP IL-1B secretion, AlphaLISA, 16 h; stronger effect = lower value; activity change, % at 57.5 µM; in the data active = activity change below about -50%; inconclusive = mostly about -30% to -49%; note: % is set by controls: 0 for no effect and ±100 for the full control effect
#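 Secreted IL-1B measured by AlphaLISA bead assay after 16 h compound exposure of THP-1 cells; compounds (final up to 57.5 uM) added 1 h before LPS (250 ng/mL) and ATP (1.25 mM) stimulation; lower signal means less secretion.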
# * marks the source's active call; other numbers are inactive results; ? = inconclusive; / = no result given; ! = a repeat was not active. Unless noted, calls come from the whole dose curve; as a rule, active = well fitted curve in the direction sought with a large enough effect; inconclusive = small, poorly fitted or top-dose-only effect, or another doubt; inactive = no such curve, though single readings can be large; an effect the other way counts as inactive or inconclusive.
SMILES,MCF10A rereplic,TDP1 cell CPT,TDP1 cell noCPT,SW480 rerep,Chronic BCR inh,IL1B secr inh
COc1ccc([C@@H]2Sc3ccccc3N(CCN(C)C)C(=O)[C@@H]2OC(C)=O)cc1,11.6%,?,26.6µM*!,?,0.8%,9.6
CCNC(=O)CSc1nnc(-c2cccc(S(=O)(=O)N3CCOCC3)c2)o1,-13.5%,-0.1%,-17.5%,13.5%,5.0%,14.0
Cc1ccc(CNS(=O)(=O)c2cc(C(=O)Nc3cccc(C(F)(F)F)c3)ccc2F)cc1,/,?,?,/,21.8%,/
O=C1c2cccc3cccc(c23)C(=O)N1CC1CCN(S(=O)(=O)c2ccc(F)cc2)CC1,22.4%,?,11.6µM*,14.2%,?,-7.4
CCNC(=O)C1(C)CCCN(C(=O)c2ccccc2Br)C1 (stereo not drawn),/,-3.4%,-1.3%,/,/,-0.8
CC1C(=O)Nc2ccc(S(=O)(=O)N3CCN(c4cccc(Cl)c4)CC3)cc2NC1=O (stereo not drawn),1.9%,18.4µM*,?,5.3%,?,19.5
Cc1ccc2nc(-c3ccco3)c(Nc3ccc4c(c3)OCCO4)n2c1,/,16.4µM*,?,/,/,/
Cc1cccc(CNc2ncnc3ccc(-c4ccccc4Cl)cc23)c1,?,/,/,-5.2%,?,/
Cc1ccc(NS(=O)(=O)c2c(C)[nH]c(C)c2C(=O)N2CCCC2)cc1Cl,-0.7%,?,?,-14.1%,2.4%,?
Cc1ccc(NC(=O)N2CCN(c3cc(-c4noc(C)n4)ccc3C)CC2)c(C)c1,/,-4.6%,1.1%,/,/,/
CC(C)(C)c1cc(C(=O)NCCN2CCCC2)cc(C(C)(C)C)c1,16.2%,?,?,?,-7.1%,?
COc1cc(OC)cc(C(=O)Nc2ccc3c(c2)CCCN3C(=O)c2cccs2)c1,?,18.4µM*,23.1µM*!,-11.3%,-1.1%,-16.1
CCC(=O)N1CCN(c2ccc(NC(=O)COc3ccc(C)cc3C)cc2)CC1,13.0%,?,18.4µM*,0.2%,14.3%,22.1
O=C(Nc1cccc(-c2nc3ccccc3[nH]2)c1)c1c(F)cccc1F,/,14.6µM*,10.3µM*,/,/,/
CN(C)c1nc(SCc2ccc(Cl)cc2)nc2c1CCCC2,23.1%,?,?,-5.8%,?,-3.1
CCc1ccc(CN(C)C(=O)c2cc(=O)c3ccccc3o2)cc1,0.9%,?,-16.9%,-10.9%,-8.2%,2.0
Cc1cc(OC(=O)c2ccccc2F)c([N+](=O)[O-])c(=O)[nH]1,?,-6.4%,4.4%,1.0%,-0.6%,18.0
Cc1ccc(N(C)S(=O)(=O)c2ccc(C)cc2)cc1,1.6%,?,?,-12.7%,3.9%,-2.0
COc1ccc(OC)c(CNC(=O)c2nn(C)c3c2CSc2ccccc2-3)c1,/,20.6µM*,?,/,/,/
CCOc1cc(C)c(S(=O)(=O)NC2CC(C)(C)NC(C)(C)C2)cc1C,1.6%,?,-28.9%,-7.8%,0.9%,-17.5
Nc1[nH]n(-c2ccccc2)c(=O)c1N=Nc1ccc2c(c1)OCCO2,0.5%,?,?,-11.6%,?,-73.1*
Cc1ccc(OCCCC(=O)NNC(=O)c2ccccn2)cc1,?,6.51µM*,5.8µM*,?,?,22.9
CCOC(=O)C1(Cc2ccccc2)CCN(Cc2cc(OC)c3c(c2)OCO3)CC1,-2.6%,?,?,-7.0%,0.5%,-83.4*
CCOC(=O)c1c(NC(=O)CSc2nnc(CNc3ccc(F)cc3)o2)sc(C(C)=O)c1C,1.4%,-14.1%,?,-2.8%,?,-2.3
CCOc1ccccc1C(=O)OCC(=O)Nc1cc(S(=O)(=O)N2CCOCC2)ccc1C,3.0%,0.3%,-16.7%,-0.9%,-5.7%,0.0
SMILES,MCF10A rereplic,TDP1 cell CPT,TDP1 cell noCPT,SW480 rerep,Chronic BCR inh,IL1B secr inh
COc1ccc(-n2c(C)nc3c(cnn3-c3ccc(Cl)cc3)c2=O)cc1,-0.5%,?,?,3.1%,-4.7%,-13.4
COc1cc2cc(-c3ccc(O)cc3O)nc(C)c2cc1OC,?,10.3µM*,6.51µM*,12.2%,?,-72.6*
COCCOC(=O)C1=C(C)NC(C)=C(C(=O)OC(C)C)C1c1cccc([N+](=O)[O-])c1 (stereo not drawn),?,?,15µM*!,8.7%,?,-21.3
CC(C)C[C@@H](CN1CCC[C@H]1CN1C(=O)C(=O)NC[C@@H]1Cc1ccc(O)cc1)N1C[C@H](Cc2ccccc2)N(CCc2ccccc2)C(=O)C1=O,/,?,-3.1%,/,/,?
CC(=O)Nc1ccc(S(=O)(=O)N(C)CC(=O)Nc2ccc(Br)cc2F)cc1,9.2%,-18.0%,?,0.4%,-12.0%,-12.0
Cc1ccc(C(=O)c2coc3c2C(=O)C(=O)c2ccccc2-3)cc1,-3.0%,3.26µM*,4.61µM*,-2.6%,?,0.0
Cc1ccccc1NC(=O)COC(=O)CCc1ccccc1,-6.3%,?,-29.4%,-1.7%,-1.9%,-6.6
CCSc1nnc(NS(=O)(=O)c2ccc(C)cc2)s1,-3.3%,-20.8%,-16.2%,-0.2%,?,6.6
CC(C)(C)c1ccc(C(=O)Nc2ccc(O)c3c(=O)cc(-c4cccc(Cl)c4)oc23)cc1,0.2%,5.8µM*,7.31µM*,1.2%,0.4%,14.6
C=CCOc1ccccc1CN1CCC(Oc2ccc(C(=O)N3CCCCC3)cc2)CC1,4.4%,?,20.6µM*,10.5%,2.4%,0.0
CC(NCc1ccc2c(c1)n(C)c(=O)n2C)c1ccccc1 (stereo not drawn),/,-14.5%,-0.6%,/,/,/
CCC(=O)Nc1c(-c2ccc(C)cc2)nc2ccc(C)cn12,?,-1.9%,0.8%,-5.3%,-1.6%,8.3
O=C(NCC1CCCO1)C(=O)N/N=C\c1ccc2c(c1)OCO2 (stereo not drawn),5.1%,-7.9%,12.5%,-1.1%,2.4%,-12.7
Cc1ccc(C)c(N2CCN(C(=O)c3cc4c(=O)n(Cc5ccccc5)ccc4nc3C)CC2)c1,/,16.4µM*,23.1µM*,/,/,/
CCCc1c(NC(=O)Nc2ccc(Cl)cc2Cl)cnn1-c1ccccc1,?,-16.0%,-19.3%,14.6µM*,11.2%,21.1

# Bioassay records: PubChem, National Center for Advancing Translational Sciences (NCATS)
